In PubChem BioAssay one finds composite z-score and z-score data, which are given here for 5 molecules.

Each structure is given as a SMILES string. The source made the active and inactive calls. Unless noted, the rule behind the calls is not given here.

In assay [1] the test system is Wnt5a (protein binding on small-molecule microarray). Put plainly: small molecules binding Wnt5a protein – biophysical, small-molecule microarray, 635/667 nm fluorescence, primary screen (AID 1142).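 Note: fluorescence read at 667 nm with signal to noise per printed feature.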 The note with it: 635 nm fluorescence, higher = more signal.
The nature of assay [2]: ATP-based viability of Huh7 replicon cells – cell-based, CellTiter-Glo luminescence, basal, 48 h, cytotoxicity control for HCV replication inhibitor project, primary screen (AID 1143).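 Note: Huh7 hepatoma cells carrying a hepatitis C replication reporter with no stimulus; test concentration not given here.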 The conditions noted are these: higher = more signal, called active from +8 up or from −8 down. A general note: A replicon is a self-replicating genome or part of one, used to study replication in cells.

A short description of assay [3]: Pseudomonas biofilm growth suppression – PAO1 strain, BacTiter-Glo luminescence, LB-PBS, primary screen (AID 1144). The conditions noted are these: P. aeruginosa PAO1 biofilm, 12 h, higher = more signal.
Assay [4] can be described thus: basal CRE-LacZ reporter activity in PC12 – cell-based, unstimulated, primary screen (AID 1145). The note with it: no forskolin, luminescence, 4.5 h, higher = more signal, called active from +8 up or from −8 down.
Assay [5] can be described thus: forskolin-driven CRE-LacZ activity in PC12 – cell-based, CRE-LacZ reporter, forskolin-stimulated, primary screen (AID 1146).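 Note: PC12 cells with 6xCRE LacZ reporter stimulated by forskolin 10 µM; beta-galactosidase reporter signal reflecting CREB driven transcription.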 The conditions noted are these: luminescence, 4.5 h, higher = more signal, called active from +8 up or from −8 down.
Assay [6] concerns the target Streptavidin (Streptomyces avidinii) (UniProt P22629). Put plainly: compounds binding control protein streptavidin – biophysical, small-molecule microarray, 635/667 nm fluorescence, artefact control for SMM compound annotation, primary screen (AID 1147).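 Note: signal reflects streptavidin binding to arrayed compounds as a control protein.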 The note with it: higher = more signal.
A short description of assay [7]: probe aInhba binding on compound microarray – biochemical, small-molecule microarray, 635/667 nm fluorescence, primary screen (AID 1148).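 Note: score merges 667nm spot fluorescence with signal-to-noise for antibody binding to printed compounds.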 The note with it: higher = more signal.
Assay [8] deals with Torsin-1A (Homo sapiens) (UniProt O14656). Put plainly: TOR1A wild-type binding on microarray – cell lysate, small-molecule microarray, lysate, 635/667 nm, primary screen (AID 1149). The conditions noted are these: COS7 hTOR1A-WT lysate, 635 nm fluorescence, higher = more signal.
The target is the same in assay [9]. Put plainly: torsin A mutant lysate binding on microarrays – cell lysate, small-molecule microarray, COS7 lysate, 635/667 nm fluorescence, primary screen (AID 1150).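 Note: score pools 667 nm emission and signal to noise measuring lysate protein binding.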 The conditions noted are these: COS7 hTOR1A mutant lysate, 635 nm fluorescence, higher = more signal.
Assay [10] deals with Sonic hedgehog protein (Shh). Put plainly: Sonic hedgehog microarray binding compounds – biochemical, small-molecule microarray, 635/667 nm fluorescence, primary screen (AID 1151).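 Note: Shh protein binding to compounds spotted on small-molecule microarray slides; score combines spot fluorescence intensity with signal-to-noise across triplicate slides.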 The conditions noted are these: 635 nm fluorescence, higher = more signal.
Assay [11] is described as follows: optical density shifts of acrAB sulA E. coli – strain DRC41, OD650, 48 h, E. coli filamentation inducer project, primary screen (AID 1152).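 Note: E. coli MC1000 strain DRC41 lacking acrAB efflux pump and sulA.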 The conditions noted are these: higher = more signal, called active from +8 up or from −8 down.
Assay [12] in a line: probe aLefty1 binding on compound microarray – biochemical, small-molecule microarray, 635/667 nm fluorescence, primary screen (AID 1153).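 Note: score merges spot fluorescence with signal-to-noise ratio from the scanned slide images.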 The note with it: higher = more signal.
Assay [13] is described as follows: plasmodial surface anion channel blockers, osmotic lysis – cell-based, P. falciparum Indochina, OD700, 1 h, primary screen (AID 1154). The conditions noted are these: P. falciparum Indochina infected RBC osmotic lysis, higher = more signal, called active from +8 up or from −8 down.
A short description of assay [14]: plasmodial surface anion channel blockers, osmotic lysis – cell-based, P. falciparum Indochina, OD700, 2 h, primary screen (AID 1155).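 Note: lysis reports solute entry through the parasite surface anion channel PSAC.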 The note with it: P. falciparum Indochina infected erythrocytes, higher = more signal, called active from +8 up or from −8 down.
The nature of assay [15]: changes in parasitized red cell lysis, either direction – P. falciparum Indochina, OD700, 3 h, PSAC antagonist project, primary screen (AID 1156). The note with it: P. falciparum-infected erythrocytes, osmotic lysis, higher = more signal, called active from +8 up or from −8 down.
Assay [16] is described as follows: plasmodial surface anion channel blockers, osmotic lysis – cell-based, P. falciparum Indochina, OD700, 18 h, primary screen (AID 1157). The conditions noted are these: P. falciparum Indochina infected erythrocytes, osmotic lysis OD700, 18 h; higher = more signal, called active from +8 up or from −8 down.
Assay [17] can be described thus: S6 kinase pathway phospho-S6 level changes – cell-based, A549, cytoblot, luminescence, serum-stimulated, primary screen (AID 1158).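 Note: serum-stimulated A549 lung adenocarcinoma cells; signal is phosphorylated S6 detected by cytoblot immunostaining with HRP secondary.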 The conditions noted are these: 5 h, higher = more signal.
The target in assay [18] is NADPH oxidase 2 (Homo sapiens) (UniProt P04839). Put plainly: compounds shifting NOX2 Amplex Red fluorescence – cell-based, HEK293-NOX2, PMA-stimulated, NOX inhibitor project, primary screen (AID 1159). Note: test concentration not given here. The conditions noted are these: 45 min, higher = more signal, called active from +8 up or from −8 down.
The target in assay [19] is NADPH oxidase 4 (Homo sapiens) (UniProt Q9NPH5). Put plainly: compounds shifting NOX4 Amplex Red fluorescence – cell-based, HEK293-NOX4, tetracycline-induced, NOX inhibitor project, primary screen (AID 1160). The note with it: HEK293-NOX4, Amplex Red H2O2 fluorescence, 45 min; higher = more signal, called active from +8 up or from −8 down.
For assay [20], the target named is NADPH oxidase 5 (Homo sapiens) (UniProt Q96PH1). Put plainly: compounds shifting NOX5 Amplex Red fluorescence – cell-based, HEK293-NOX5, NOX inhibitor project, primary screen (AID 1161). The note with it: HEK293-NOX5, ionomycin, 45 min, higher = more signal.
NADPH oxidase 5 (Homo sapiens), sequence (Q96PH1 whole entry, looked up): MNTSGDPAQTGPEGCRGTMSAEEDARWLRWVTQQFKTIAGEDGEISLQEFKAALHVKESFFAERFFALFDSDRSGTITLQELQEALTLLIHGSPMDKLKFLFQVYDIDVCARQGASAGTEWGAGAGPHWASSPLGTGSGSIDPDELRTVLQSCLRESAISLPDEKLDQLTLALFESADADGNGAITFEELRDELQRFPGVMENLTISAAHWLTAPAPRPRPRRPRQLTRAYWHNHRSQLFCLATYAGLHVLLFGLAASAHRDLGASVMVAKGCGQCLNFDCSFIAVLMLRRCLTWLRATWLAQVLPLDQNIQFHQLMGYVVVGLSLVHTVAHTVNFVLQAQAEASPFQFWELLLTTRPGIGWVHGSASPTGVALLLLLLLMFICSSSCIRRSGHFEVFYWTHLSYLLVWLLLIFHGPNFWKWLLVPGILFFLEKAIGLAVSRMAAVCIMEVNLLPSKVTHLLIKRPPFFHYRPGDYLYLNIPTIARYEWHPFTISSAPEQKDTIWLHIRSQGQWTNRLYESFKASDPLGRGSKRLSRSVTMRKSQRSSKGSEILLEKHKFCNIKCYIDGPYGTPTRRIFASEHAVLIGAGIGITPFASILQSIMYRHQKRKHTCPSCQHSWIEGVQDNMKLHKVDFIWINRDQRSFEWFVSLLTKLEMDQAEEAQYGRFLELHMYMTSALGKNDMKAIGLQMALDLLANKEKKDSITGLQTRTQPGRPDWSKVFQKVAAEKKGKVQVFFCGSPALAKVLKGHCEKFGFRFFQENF

NADPH oxidase 4 (Homo sapiens), sequence (Q9NPH5 whole entry, looked up): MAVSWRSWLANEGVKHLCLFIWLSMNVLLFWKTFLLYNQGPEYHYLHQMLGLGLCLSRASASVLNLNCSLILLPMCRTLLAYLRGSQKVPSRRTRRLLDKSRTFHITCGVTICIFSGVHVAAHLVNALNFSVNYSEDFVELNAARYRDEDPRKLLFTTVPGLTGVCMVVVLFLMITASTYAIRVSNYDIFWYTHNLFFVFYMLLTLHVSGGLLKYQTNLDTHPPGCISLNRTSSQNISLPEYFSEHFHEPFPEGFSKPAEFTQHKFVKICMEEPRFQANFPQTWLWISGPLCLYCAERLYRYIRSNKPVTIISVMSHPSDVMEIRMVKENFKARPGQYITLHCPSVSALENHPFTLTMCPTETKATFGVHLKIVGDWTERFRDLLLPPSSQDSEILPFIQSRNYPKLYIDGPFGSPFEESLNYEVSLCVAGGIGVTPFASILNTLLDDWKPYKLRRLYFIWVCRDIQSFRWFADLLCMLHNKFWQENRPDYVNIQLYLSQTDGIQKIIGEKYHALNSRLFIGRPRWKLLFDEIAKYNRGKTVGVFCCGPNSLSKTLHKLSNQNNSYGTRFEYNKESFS
Streptavidin (Streptomyces avidinii), sequence (P22629 whole entry, looked up): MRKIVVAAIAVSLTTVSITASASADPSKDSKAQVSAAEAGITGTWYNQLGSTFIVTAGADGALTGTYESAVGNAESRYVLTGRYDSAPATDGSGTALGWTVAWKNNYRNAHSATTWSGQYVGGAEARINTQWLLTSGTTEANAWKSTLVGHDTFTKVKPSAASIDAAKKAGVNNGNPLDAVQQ
Torsin-1A (Homo sapiens), sequence (O14656 whole entry, looked up): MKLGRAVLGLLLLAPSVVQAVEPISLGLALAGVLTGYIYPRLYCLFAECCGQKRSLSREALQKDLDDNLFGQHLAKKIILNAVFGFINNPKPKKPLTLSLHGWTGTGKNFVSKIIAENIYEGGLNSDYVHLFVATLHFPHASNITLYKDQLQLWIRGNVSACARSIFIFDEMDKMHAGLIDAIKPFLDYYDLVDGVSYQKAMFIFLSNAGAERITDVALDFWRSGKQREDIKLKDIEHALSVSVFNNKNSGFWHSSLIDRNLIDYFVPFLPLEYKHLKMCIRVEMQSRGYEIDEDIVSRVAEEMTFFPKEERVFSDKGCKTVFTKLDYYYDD
NADPH oxidase 2 (Homo sapiens), sequence (P04839 whole entry, looked up): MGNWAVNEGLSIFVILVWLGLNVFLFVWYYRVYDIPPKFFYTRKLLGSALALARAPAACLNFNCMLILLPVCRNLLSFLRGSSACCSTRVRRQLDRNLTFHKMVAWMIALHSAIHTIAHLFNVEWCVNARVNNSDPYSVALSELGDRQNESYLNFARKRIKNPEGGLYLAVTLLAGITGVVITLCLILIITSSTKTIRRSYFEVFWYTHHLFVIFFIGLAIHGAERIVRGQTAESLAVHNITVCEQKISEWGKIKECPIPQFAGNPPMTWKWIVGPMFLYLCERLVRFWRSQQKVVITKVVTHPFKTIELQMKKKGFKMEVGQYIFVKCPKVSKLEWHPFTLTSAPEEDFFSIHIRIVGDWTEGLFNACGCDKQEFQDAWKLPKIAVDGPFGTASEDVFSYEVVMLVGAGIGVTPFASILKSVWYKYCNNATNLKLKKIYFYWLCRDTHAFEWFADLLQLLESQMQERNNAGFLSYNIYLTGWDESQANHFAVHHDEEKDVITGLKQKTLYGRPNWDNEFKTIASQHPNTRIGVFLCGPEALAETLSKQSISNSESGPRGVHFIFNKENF

For the molecule `CC(C)C(=C=CC[C@@H](O)c1ccc(OCCO)cc1)CCO`, the composite z-score in assay [1] was 0.224; in assay [6], -0.292; in assay [7], -0.0719; in assay [8] it was -0.0298; in assay [9], 0.167; in assay [10], 1.59. The molecule also returned a composite z-score in [12] of -0.0054. In addition, the z-score in [2] was -2.09 (inactive); in assay [3], -0.635 (inactive); in [4] it was -0.844 (inactive); in assay [5] it was -1.31 (inactive); in assay [11], 1.7 (inactive); in [13], 2.86 (inactive). Further, the z-score in [14] was -0.421 (inactive); in [15], -0.143 (inactive); in [16] it was -1.58 (inactive); in assay [17] it was 1.42; in [18], -1.47 (inactive); in assay [19], -0.462 (inactive). In assay [20], the z-score was -0.971.

Regarding `CCCCC=C[C@@H](NC(=O)c1ccc(C(F)(F)F)cc1)c1ccccc1`, the composite z-score in [1] is -0.467; in assay [6] it was -0.683; in assay [7] it was -0.105; in [8] it was -0.652; in assay [9], -0.951; in assay [10] it was -0.845. In assay [12], this molecule had a composite z-score of -0.112. Also, the z-score in assay [2] was -0.954 (inactive); in assay [3], 1.03 (inactive); in assay [4], 0.19 (inactive); in [5], 1.47 (inactive); in [11], -1.96 (inactive); in [13] it was 5.47 (inactive). Further, the z-score in [14] was 0.895 (inactive); in assay [15], -0.427 (inactive); in assay [16] it was 0.373 (inactive); in assay [17], -0.0311; in assay [18], -1.51 (inactive); in [19] it was -1.37 (inactive). Further, the z-score in [20] worked out at 1.1.

In the case of `[N-]=[N+]=NCc1ccccc1[C@@H]1OC(c2ccc(OCCCO)cc2)=N[C@]1(Cc1ccccc1)C(=O)NCc1ccccc1`, the composite z-score was 0.609 in assay [1]; 1.24 in assay [6]; -0.0267 in [7]; 0.823 in assay [8]; 1.1 in assay [9]; -0.471 in assay [10]. Besides, the composite z-score in assay [12] was 0.219. Further, the z-score was -2.86 (inactive) in [2]; -0.338 (inactive) in assay [3]; -0.585 (inactive) in assay [4]; 0.0071 (inactive) in assay [5]; 0.251 (inactive) in assay [11]; 18.4 (active) in [13]. For the same molecule, the z-score in assay [14] was 4.26 (inactive); in [15] it was 1.52 (inactive); in [16] it was 0.983 (inactive); in assay [17], 0.0369; in [18], -3.27 (inactive); in assay [19], 1.15 (inactive). In [20], the z-score is 0.85.

`COc1cccc(OC)c1C(=O)O[C@H]1[C@@H]2OC(=O)[C@H](Cc3cccc(Br)c3)C/C=C/C[C@@H](Cc3cccc(Br)c3)C(=O)O[C@H]2[C@@H](OC)O[C@@H]1CO`: the composite z-score was 0.125 in [1]; -0.114 in assay [6]; -0.128 in assay [7]; -0.0031 in assay [8]; 0.529 in assay [9]; 1.23 in assay [10]. Moreover, the composite z-score in assay [12] was -0.0559. For the same molecule, the z-score in assay [2] is -1.74 (inactive); in [3], -0.0318 (inactive); in assay [4] it was -0.467 (inactive); in assay [5], -0.201 (inactive); in assay [11], -0.899 (inactive); in [13], 3.18 (inactive). In addition, the z-score in assay [14] is -0.0392 (inactive); in assay [15], -1.53 (inactive); in [16], 0.581 (inactive); in assay [17] it was 0.0487; in assay [18], -0.443 (inactive); in assay [19] it was -0.0533 (inactive). Moreover, the z-score in assay [20] was 0.955.

Take `C=CCC(OC(C)=O)[C@@H]1[C@@H](N(Cc2ccc(-c3cccc(C(F)(F)F)c3)o2)C(=O)c2cccc3ccccc23)c2cc(OCCCO)ccc2N1C(=O)c1ccc2ccccc2n1` (stereo not given in full): the composite z-score was -0.0713 in assay [1]; -0.32 in assay [6]; -0.024 in assay [7]; 0.17 in assay [8]; -0.662 in assay [9]; 0.259 in [10]. In assay [12], the composite z-score came out at 0.007. For the same molecule, the z-score in [2] was -1.33 (inactive); in [3] it was -0.214 (inactive); in assay [4], -0.258 (inactive); in assay [5] it was 0.0155 (inactive); in assay [11], -0.855 (inactive); in [13] it was 0.706 (inactive). Besides, the z-score in [14] was -0.342 (inactive); in assay [15], 1.32 (inactive); in assay [16], 0.139 (inactive); in [17], 0.2; in assay [18], -3.37 (inactive); in assay [19], -1.17 (inactive). The z-score in assay [20] was -0.606.
